Assay results taken from PubChem BioAssay (NCATS).
Results filed as inconclusive are left out. Activity calls are given as the source filed them. Calls come from the whole dose curve; as a rule, active = well fitted curve in the direction sought with a large enough effect; inconclusive = small, poorly fitted or top-dose-only effect, or another doubt; inactive = no such curve, though single readings can be large; an effect the other way counts as inactive or inconclusive.

Experiments:
[1] = Quantitative High-Throughput drug screen in 47 multiple myeloma cell lines against the NCATS MIPE library collection: KMM1_JCRB cell viability assay (AID 1918960); note: nearly all actives have a fitted effect of over 30% in size
Summary of the method: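 ATP readout (CellTiter-Glo), 48 h drug incubation, 37 °C/5% CO2, 500 cells per well; normalisation to DMSO (100%) and media-only (0%) controls.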

[2] = Quantitative High-Throughput drug screen in 47 multiple myeloma cell lines against the NCATS MIPE library collection: JIM3_ECACC cell viability assay (AID 1918963; note: nearly all actives have a fitted effect of over 35% in size)
Summary of the method: (§1)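 Myeloma cell lines, 500 cells per well, exposed to MIPE 4.0 library compounds for 48 h at 37C, 5% CO2. Viability from ATP by CellTiter-Glo luminescence; normalised to DMSO (100%) and media-only (0%) wells.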

[3] = Quantitative High-Throughput drug screen in 47 multiple myeloma cell lines against the NCATS MIPE library collection: JIM1_ECACC cell viability assay (AID 1918964)
Summary of the method: (§2)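 Inhibition of cell viability is measured here. Each line was plated at 500 cells per well, treated with MIPE 4.0 drugs, kept 48 hours at 37C, then assayed for ATP content by CellTiter-Glo luminescence.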

[4] = Quantitative High-Throughput drug screen in 47 multiple myeloma cell lines against the NCATS MIPE library collection: INA6_PLB cell viability assay (AID 1918965; note: nearly all actives have a fitted effect of over 55% in size)
Summary of the method: as §1

[5] = Quantitative High-Throughput drug screen in 47 multiple myeloma cell lines against the NCATS MIPE library collection: JJN3_DSMZ cell viability assay (AID 1918966; note: nearly all actives have a fitted effect of over 50% in size)
Summary of the method: as §2

[6] = Quantitative High-Throughput drug screen in 47 multiple myeloma cell lines against the NCATS MIPE library collection: H1112_PLB cell viability assay (AID 1918967; note: nearly all actives have a fitted effect of over 30% in size)
Summary of the method: as §2

[7] = Quantitative High-Throughput drug screen in 47 multiple myeloma cell lines against the NCATS MIPE library collection: Karpas25_ECACC cell viability assay (AID 1918968; note: nearly all actives have a fitted effect of over 35% in size)
Summary of the method: as §2

[8] = Quantitative High-Throughput drug screen in 47 multiple myeloma cell lines against the NCATS MIPE library collection: KMS27_JCRB cell viability assay (AID 1918970); settings: KMS27 myeloma cells, CellTiter-Glo ATP viability, 48 h; viability (% of DMSO): at 45.8 µM (top of the series); note: nearly all actives have a fitted effect of over 30% in size
Summary of the method: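 KMS27_JCRB myeloma cells, 500 per well, exposed 48 h at 37 C, 5% CO2 to MIPE 4.0 compounds. Viability from ATP by CellTiter-Glo luminescence, normalized to DMSO (100%) and medium-only (0%) wells.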

[9] = Quantitative High-Throughput drug screen in 47 multiple myeloma cell lines against the NCATS MIPE library collection: KMS26_JCRB cell viability assay (AID 1918975); note: nearly all actives have a fitted effect of over 45% in size
Summary of the method: as §1

[10] = Quantitative High-Throughput drug screen in 47 multiple myeloma cell lines against the NCATS MIPE library collection: MMM1_PLB cell viability assay (AID 1918976); note: nearly all actives have a fitted effect of over 35% in size
Summary of the method: (§3)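 500 cells/well per myeloma line exposed to pinned MIPE 4.0 compounds for 48 h at 37 °C, 5% CO2. Viability read as ATP by CellTiter-Glo luminescence, normalised to DMSO-only (100%) and media-only (0%) wells.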

[11] = Quantitative High-Throughput drug screen in 47 multiple myeloma cell lines against the NCATS MIPE library collection: NCIH929_DSMZ cell viability assay (AID 1918978); note: nearly all actives have a fitted effect of over 35% in size
Summary of the method: as §3

[12] = Quantitative High-Throughput drug screen in 47 multiple myeloma cell lines against the NCATS MIPE library collection: OCIMY1_PLB cell viability assay (AID 1918979); note: nearly all actives have a fitted effect of over 35% in size
Summary of the method: as §3

[13] = Quantitative High-Throughput drug screen in 47 multiple myeloma cell lines against the NCATS MIPE library collection: KHM11_PLB cell viability assay (AID 1918962); note: nearly all actives have a fitted effect of over 35% in size
Summary of the method: as §1

[14] = Quantitative High-Throughput drug screen in 47 multiple myeloma cell lines against the NCATS MIPE library collection: KMS12PE_JCRB cell viability assay (AID 1918972); note: nearly all actives have a fitted effect of over 30% in size
Summary of the method: as §1

[15] = Quantitative High-Throughput drug screen in 47 multiple myeloma cell lines against the NCATS MIPE library collection: KMS20_JCRB cell viability assay (AID 1918973); note: nearly all actives have a fitted effect of over 45% in size
Summary of the method: as §2

[16] = Quantitative High-Throughput drug screen in 47 multiple myeloma cell lines against the NCATS MIPE library collection: KMS12BM_JCRB cell viability assay (AID 1918971); note: nearly all actives have a fitted effect of over 35% in size
Summary of the method: as §1

[17] = Quantitative High-Throughput drug screen in 47 multiple myeloma cell lines against the NCATS MIPE library collection: MM1S_ATCC cell viability assay (AID 1918980); note: nearly all actives have a fitted effect of over 45% in size
Summary of the method: as §3

[18] = Quantitative High-Throughput drug screen in 47 multiple myeloma cell lines against the NCATS MIPE library collection: MOLP8_DSMZ cell viability assay (AID 1918977); note: nearly all actives have a fitted effect of over 45% in size
Summary of the method: as §3

Measured: Potency
Potency is the fitted concentration of half-maximal effect.

COc1ccc(-c2oc3c(CC=C(C)C)c(O)cc(O)c3c(=O)c2O)cc1
active: [4] 16.6 µM | [5] 18.7 µM | [6] 16.6 µM | [7] 14.8 µM | [9] 16.6 µM | [10] 20.9 µM | [11] 10.5 µM
inactive: [1] | [2] | [3] | [8] | [12]

O=C1NC(=O)C(c2cnc3ccccn23)=C1c1cn2c3c(cccc13)CN(C(=O)N1CCOCC1)CC2
active: [1] 13.2 µM | [13] 0.001 µM | [4] 0.001 µM | [6] 1.48 µM | [7] 0.001 µM | [14] 0.001 µM | [15] 3.72 µM | [9] 0.0235 µM
inactive: [12]

COc1c(C)c2c(c(O)c1CC=C(C)CCC(=O)O)C(=O)OC2
active: [2] 4.69 µM | [3] 9.35 µM | [4] 0.935 µM | [5] 4.69 µM | [6] 4.18 µM | [16] 3.32 µM | [14] 14.8 µM | [10] 1.18 µM | [12] 13.2 µM | [17] 3.72 µM
inactive: [1]

COc1cccc(OC)c1-c1cc(C(=O)NC2(C(=O)O)C3CC4CC(C3)CC2C4)nn1-c1ccnc2cc(Cl)ccc12 (configuration not stated)
active: [10] 14.8 µM | [17] 16.6 µM
not listed: [3] | [4] | [5] | [12] | [16]
inactive: all other assays above

COc1cc(Cl)cn2c(-c3cccc(NC4CNC4)n3)cnc12
active: [1] 16.6 µM | [13] 18.7 µM | [3] 4.18 µM | [4] 16.6 µM | [16] 20.9 µM | [10] 20.9 µM

CCCCCCCCCCCCCC(=O)N[C@H](CO)[C@H](O)c1ccc([N+](=O)[O-])cc1
inactive: [12]
active: [1] 20.9 µM | [2] 26.4 µM | [3] 14.8 µM | [4] 23.5 µM | [5] 18.7 µM | [7] 18.7 µM | [8] 14.8 µM | [16] 23.5 µM | [14] 8.33 µM | [15] 23.5 µM | [11] 23.5 µM

CC1C(=O)OC2C(O)C34C5CC(C(C)(C)C)C36C(OC(=O)C6O)OC4(C(=O)O5)C12O (configuration not stated)
active: [10] 0.0187 µM | [17] 20.9 µM
not listed: [13] | [15] | [18]
inactive: all other assays above

Oc1cc(O)cc(C=Cc2ccc(O)c(O)c2)c1
active: [1] 13.2 µM | [2] 14.8 µM | [3] 16.6 µM | [4] 2.96 µM | [5] 16.6 µM | [6] 13.2 µM | [7] 7.43 µM | [8] 18.7 µM | [15] 2.96 µM | [9] 23.5 µM | [10] 23.5 µM | [18] 18.7 µM | [11] 6.62 µM | [17] 26.4 µM

OC[C@H]1O[C@@H](Oc2ccc(O)cc2)[C@H](O)[C@@H](O)[C@H]1O
inactive: [1] | [13] | [7] | [15] | [9] | [18]
active: [2] 10.5 µM

CCC[C@H](Nc1nc(-c2ccc(NC(=O)NCC)c(OC)c2)ncc1C)c1cccnc1
active: [1] 0.001 µM | [4] 0.001 µM | [5] 0.0235 µM | [6] 0.0047 µM | [9] 0.0209 µM | [10] 0.0209 µM | [18] 0.0662 µM | [11] 0.0074 µM | [17] 0.0209 µM
inactive: [13]

C[C@@H]1[C@H](C)CC[C@]2(C(=O)O)CC[C@]3(C)C(=CC[C@@H]4[C@@]5(C)CC[C@H](O)C(C)(C)[C@H]5CC[C@]43C)[C@@H]12
active: [16] 19.1 µM | [9] 19.1 µM | [10] 21.5 µM | [12] 54 µM
inactive: [1] | [13] | [2] | [6] | [8] | [15] | [11] | [17]

CCOC(=O)[C@H](CCc1ccccc1)N[C@@H](C)C(=O)N1CCCC1C(=O)O (some centres not stated)
active: [17] 10.5 µM
not listed: [2] | [3] | [4] | [8] | [9] | [10] | [12]
inactive: all other assays above

COc1cc(F)c(C(C)C)cc1-c1ccc(C(F)(F)F)cc1CN1C(=O)O[C@H](c2cc(C(F)(F)F)cc(C(F)(F)F)c2)[C@@H]1C
active: [16] 3.32 µM | [10] 1.18 µM
inactive: [1] | [2] | [3] | [6] | [7] | [14] | [11]

CCCCCCCCCCCCCCCC(=O)O[C@H]1[C@@H](O)[C@@H](O)[C@@H]([C@H](NC(=O)[C@@H]2C[C@@H](CCC)CN2C)[C@H](C)Cl)O[C@@H]1SC
active: [1] 8.33 µM | [6] 18.7 µM | [8] 7.43 µM | [16] 4.69 µM | [10] 4.18 µM | [11] 2.96 µM | [17] 18.7 µM
inactive: [2] | [3] | [14] | [9]
